Source: paper PMC7826789 (International Journal of Molecular Sciences, 2021)

Experiments:
Details in all cases: Compound Concentration (nM):1000
MET(Y1235D) = tested on: MET(Y1235D)
MET = tested on: MET
MINK = tested on: T1, MINK
T1 construct: gene MINK1

MKK7 = tested on: T2, MKK7
T2 construct: gene MAP2K7

MKNK1 = tested on: MKNK1
MKNK2 = tested on: MKNK2
MLCK = tested on: T3, MLCK
T3 construct: gene MYLK3

MLK1 = tested on: T4, MLK1
T4 construct: gene MAP3K9

MLK2 = tested on: T5, MLK2
T5 construct: gene MAP3K10

MLK3 = tested on: T6, MLK3
T6 construct: gene MAP3K11
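Note: KINOMEscan scanMAX binding as percent activity remaining versus control; lower means stronger binding.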

| SMILES | Percent Control (MET(Y1235D)) [%] | Percent Control (MET) [%] | Percent Control (MINK) [%] | Percent Control (MKK7) [%] | Percent Control (MKNK1) [%] | Percent Control (MKNK2) [%] | Percent Control (MLCK) [%] | Percent Control (MLK1) [%] | Percent Control (MLK2) [%] | Percent Control (MLK3) [%] |
| --- | --- | --- | --- | --- | --- | --- | --- | --- | --- | --- |
| CC(C)COC(=O)c1ccc2c(c1)/C(=C/Nc1ccc(S(N)(=O)=O)cc1)C(=O)N2 [GW416981X] | 94 | 100 | 37 | 100 | 100 | 100 | 100 | 100 | 96 | 100 |
| COc1ccc2[nH]c3c4[nH]c5ccc(OC)cc5c4c4c(c3c2c1)C(=O)NC4=O [GW296115X] | 76 | 78 | 1.7 | 88 | 92 | 54 | 16 | 2.2 | 83 | 5.6 |
| COc1ccccc1-c1cc(/C=C2\C(=O)Nc3ncc(Br)cc32)cc(Br)c1O [GW442130X] | 100 | 92 | 93 | 100 | 100 | 100 | 100 | 99 | 100 | 100 |
| CC1=C(C(=O)Nc2ccc3[nH]ncc3c2)C(c2ccc(Cl)c(Cl)c2)CC(=O)N1 (stereo not drawn) [GSK299115A] | 97 | 97 | 69 | 90 | 81 | 66 | 99 | 70 | 86 | 97 |
| Cc1cc(O)cc(C)c1/C=C/c1cncc(C(N)=O)c1 [GW435821X] | 100 | 100 | 87 | 100 | 69 | 31 | 100 | 100 | 56 | 100 |
| Cl.c1ccc(Cc2nc3ccc(Nc4ncnc5ccccc45)cc3[nH]2)cc1 [GR269666A] | 91 | 100 | 92 | 100 | 86 | 100 | 100 | 100 | 100 | 91 |
| NS(=O)(=O)c1ccc(N/N=C2\C(=O)Nc3ccc(C(=O)NCCc4c[nH]cn4)cc32)cc1 [GW300660X] | 100 | 100 | 43 | 100 | 100 | 100 | 100 | 100 | 100 | 100 |
| NS(=O)(=O)c1ccc(N/N=C2\C(=O)Nc3ccc(-c4cnco4)cc32)cc1 [GW276655] | 100 | 94 | 3.8 | 93 | 93 | 71 | 19 | 73 | 64 | 96 |
| COc1cc(C)c(N(C)C(=O)CN(C)C)cc1Nc1nc(Nc2cccc(F)c2C(N)=O)c2cc[nH]c2n1 [GSK2219385] | 99 | 65 | 86 | 97 | 75 | 98 | 78 | 55 | 100 | 100 |
| CCc1ccc(Oc2nccc(-c3c(-c4ccc(F)cc4)ncn3C3CCNCC3)n2)cc1 [SB-242719] | 100 | 93 | 36 | 90 | 83 | 100 | 76 | 85 | 100 | 71 |
| Cl.O=C(O[C@H]1CN[C@H](C#Cc2cc3ncnc(Nc4ccc5c(cnn5Cc5ccccc5)c4)c3s2)C1)N1CCOCC1 [GSK200398A] | 100 | 100 | 98 | 75 | 70 | 47 | 100 | 100 | 100 | 92 |
| COc1cc(/C=N/Nc2ncnc3[nH]ncc23)ccc1O [GW578748X] | 83 | 100 | 39 | 100 | 78 | 38 | 90 | 66 | 51 | 43 |
| CCn1c(-c2nonc2N)nc2c(C#CC(C)(C)O)nc(OCCNC)cc21.Cl [GSK949675] | 100 | 97 | 100 | 100 | 98 | 100 | 100 | 100 | 100 | 100 |
| COc1cc2ncn(-c3cc(O[C@H](C)c4ccccc4Cl)c(C(N)=O)s3)c2cc1OC [GSK237701A] | 71 | 78 | 55 | 97 | 73 | 77 | 97 | 64 | 95 | 92 |
| O=C(Nc1n[nH]c2nc(-c3ccc(O)cc3)c(Br)cc12)C1CC1 [SB-725317] | 100 | 100 | 42 | 100 | 49 | 90 | 67 | 100 | 100 | 100 |
| COc1cccc(-c2c[nH]c3c(N/N=C/c4ccncc4)ncnc23)c1 [GW814408X] | 75 | 64 | 33 | 100 | 57 | 30 | 95 | 61 | 76 | 73 |
| COc1ccc(COc2ccc(Cc3cnc(N)nc3N)cc2OC)cc1 [GW632580X] | 100 | 95 | 85 | 80 | 76 | 100 | 100 | 85 | 53 | 90 |
| COc1cc2ncnc(Nc3ccc4c(cnn4Cc4ccccc4)c3)c2cc1OC.Cl [GW282449A] | 100 | 100 | 87 | 100 | 100 | 76 | 100 | 100 | 100 | 100 |
| C/C(Nc1ccc(S(N)(=O)=O)cc1)=C1/C(=O)Nc2ccccc21 [GW335962X] | 100 | 72 | 2.8 | 91 | 74 | 100 | 69 | 77 | 75 | 98 |
| NS(=O)(=O)c1ccc(Nc2ncc(-c3ccccc3)o2)cc1 [GW572399X] | 100 | 100 | 40 | 100 | 39 | 53 | 100 | 100 | 100 | 100 |

| SMILES | Percent Control (MET(Y1235D)) [%] | Percent Control (MET) [%] | Percent Control (MINK) [%] | Percent Control (MKK7) [%] | Percent Control (MKNK1) [%] | Percent Control (MKNK2) [%] | Percent Control (MLCK) [%] | Percent Control (MLK1) [%] | Percent Control (MLK2) [%] | Percent Control (MLK3) [%] |
| --- | --- | --- | --- | --- | --- | --- | --- | --- | --- | --- |
| CCS(=O)(=O)c1ccc(OC)c(Nc2ncc(-c3cccc(OC)c3)o2)c1 [GW580509X] | 100 | 100 | 70 | 100 | 100 | 94 | 100 | 100 | 100 | 96 |
| NS(=O)(=O)c1ccc(N/N=C2\C(=O)Nc3ccc(C(=O)NCc4ccncc4)cc32)cc1 [GW300657X] | 91 | 100 | 34 | 93 | 56 | 78 | 45 | 89 | 99 | 100 |
| COc1ccc2cc(-c3c(-c4ccncc4)nc(-c4ccc(S(C)(=O)=O)cc4C)n3C)ccc2c1 [SB-633825] | 100 | 80 | 43 | 89 | 66 | 73 | 90 | 63 | 79 | 82 |
| COc1ccc2c(-c3ccnc(Nc4cccc(OC(F)(F)F)c4)n3)cnn2n1 [GW810372X] | 100 | 100 | 93 | 100 | 73 | 100 | 100 | 100 | 74 | 100 |
| C[C@@H](Oc1cc(-n2cnc3ccc(OC4CCN(C)CC4)cc32)sc1C(N)=O)c1ccccc1Cl [GSK579289A] | 98 | 58 | 75 | 78 | 71 | 60 | 72 | 39 | 86 | 100 |
| O=C1Nc2ccc(C(=O)c3ccco3)cc2C1=Cc1cc(Cl)c(O)c(Cl)c1 [GW406108X] | 100 | 67 | 13 | 78 | 72 | 89 | 100 | 97 | 100 | 95 |
| CN(C)c1cc2c(Nc3ccc4c(cnn4Cc4ccccc4)c3)ncnc2cn1 [GW282974X] | 100 | 94 | 100 | 95 | 74 |  | 98 | 89 | 95 | 100 |
| CC1=C(C(=O)Nc2ccc3[nH]ncc3c2)C(c2ccc3ccccc3c2)CC(=O)N1 (stereo not drawn) [GSK270822A] | 87 | 47 | 87 | 75 | 75 | 73 | 92 | 68 | 100 | 76 |
| COC(=O)Nc1nc2ccc(Oc3ccc(NC(=O)Nc4cc(C(F)(F)F)ccc4F)cc3)cc2s1.Cl [GW693917A] | 6.6 | 33 | 79 | 97 | 45 | 31 | 99 | 97 | 85 | 100 |
| CN(C)CCNC(=O)Nc1ccc(N(C)c2ccnc(Nc3ccc(CS(C)(=O)=O)cc3)n2)cc1.Cl [GW830900A] | 57 | 21 | 59 | 100 | 100 | 53 | 100 | 97 | 99 | 100 |
| COc1cc(C=NNc2ncnc3c2cnn3-c2ccccc2)ccc1O [GW513184X] | 57 | 36 | 48 | 100 | 100 | 50 | 98 | 48 | 83 | 50 |
| Nc1ncnc2occ(-c3ccc(NC(=O)Nc4cc(C(F)(F)F)ccc4F)cc3)c12 [GW770249X] | 60 | 89 | 52 | 100 | 55 | 3.9 | 88 | 66 | 18 | 54 |
| NS(=O)(=O)c1ccc(N/N=C2\C(=O)Nc3ccc(Cl)cc32)cc1 [GW280670X] | 100 | 100 | 25 | 100 | 100 | 100 | 85 | 100 | 98 | 96 |
| COc1cc(N2CCN(C(C)C)CC2)ccc1Nc1nc(Nc2ccc(F)cc2C(=O)NC[C@@H](O)CO)c2cc[nH]c2n1 [GSK1392956A] | 100 | 100 | 80 | 100 | 61 | 97 | 96 | 100 | 100 | 100 |
| CCS(=O)(=O)c1ccc(OC)c(Nc2ncc(-c3cccc(F)c3)o2)c1 [GW621970X] | 100 | 100 | 72 | 100 | 70 | 100 | 100 | 100 | 95 | 100 |
| COc1cccc(-n2ncc3c(N/N=C/c4ccncc4)ncnc32)c1 [GW784752X] | 94 | 91 | 67 | 100 | 47 | 59 | 98 | 100 | 73 | 100 |
| Cl.O=C(Nc1ccc(Oc2ccc3[nH]c(NC(=O)c4ccco4)nc3c2)cc1)Nc1cc(C(F)(F)F)ccc1F [GW683134A] | 6.6 | 17 | 99 | 100 | 48 | 12 | 100 | 64 | 82 | 67 |
| Cl.O=C(Nc1ccc(Oc2ccc3[nH]c(NC(=O)c4ccccc4)nc3c2)cc1)Nc1cc(C(F)(F)F)ccc1F [GW709042A] | 59 | 64 | 93 | 100 | 64 | 26 | 100 | 100 | 47 | 73 |
| Cl.O=S1CCN(Cc2ccc(-c3ccc4ncnc(Nc5ccc(OCc6ccccc6)c(F)c5)c4c3)o2)CC1 [GW576924A] | 100 | 100 | 89 | 51 | 82 | 100 | 100 | 100 | 100 | 100 |
| CN1CCN(C(=O)c2ccc(NC(=O)Nc3ccc(N(C)c4ccnc(Nc5ccc(CS(C)(=O)=O)cc5)n4)cc3)cc2)CC1.Cl [GW830263A] | 4.4 | 8.8 | 18 | 95 | 65 | 4.2 | 86 | 86 | 82 | 91 |
